In the library only some 2.8% were active in any assay of this set; here they are far more common.
PAFAH1B3 inh – inhibitors of human PAFAH1B3 | Q15102 | recombinant PAFAH1B3, FP-rhodamine probe, fluorescence polarization | inhibition, % at 3.39 µM | 0.28% of 340,000 active;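 active = inhibition above the screen-wide average of all tested compounds plus 3 SD, cut at about 25% in these data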;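 also: 0% = enzyme with DMSO only and 100% = wells lacking PAFAH1B3 protein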
Target sequence (Q15102 whole entry, looked up): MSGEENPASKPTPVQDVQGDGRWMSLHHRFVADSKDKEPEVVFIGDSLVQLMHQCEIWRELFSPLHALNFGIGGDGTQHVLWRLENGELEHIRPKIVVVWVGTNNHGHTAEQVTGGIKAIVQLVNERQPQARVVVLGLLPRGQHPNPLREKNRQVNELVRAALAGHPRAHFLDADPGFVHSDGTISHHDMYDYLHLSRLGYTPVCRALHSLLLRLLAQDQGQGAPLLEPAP
PME-1 inh – blocks human protein phosphatase methylesterase 1 | recombinant PME-1, FP-Rh probe fluorescence polarization | 0.53% of 320,000 active | Q9Y570 | inhibition, % at 5.9 µM | AID 2130;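 active = inhibition above the campaign mean of all compounds plus 3 SD, cut at about 26% in these data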;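 also: competitive labeling of PME-1 active site by serine hydrolase directed probe; 0% = PME-1 with DMSO and 100% = wells lacking PME-1 enzyme; inhibitors block probe labeling so polarization falls and inhibition rises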
Target sequence (Q9Y570 whole entry, looked up): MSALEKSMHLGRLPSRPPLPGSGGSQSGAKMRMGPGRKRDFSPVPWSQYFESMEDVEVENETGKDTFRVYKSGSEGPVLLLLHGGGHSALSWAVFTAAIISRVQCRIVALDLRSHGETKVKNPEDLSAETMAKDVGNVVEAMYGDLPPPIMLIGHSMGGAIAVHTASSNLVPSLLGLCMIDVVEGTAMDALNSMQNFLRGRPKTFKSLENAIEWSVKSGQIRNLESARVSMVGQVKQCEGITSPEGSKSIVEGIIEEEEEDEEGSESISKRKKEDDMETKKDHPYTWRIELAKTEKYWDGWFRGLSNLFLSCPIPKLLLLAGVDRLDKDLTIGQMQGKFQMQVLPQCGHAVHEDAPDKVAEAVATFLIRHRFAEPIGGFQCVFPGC
Fam108B counter – counter-screen for RBBP9 inhibitors: inhibitors of mouse Fam108B. 0.33% of 300,000 active. inhibition, % at 9.51 µM. AID 1947. recombinant Fam108B, FP-Rh probe fluorescence polarization;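 active = inhibition above the screen mean inhibition plus 3 SD, computed separately per campaign, cut at about 18% in these data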;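 also: inhibitors lower polarization as less probe binds the enzyme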
PAFAH2 FP inh – PAFAH2 (human) inhibition | AID 492956 | 0.99% of 340,000 active | inhibition, % at 3.39 µM | recombinant PAFAH2, FP-rhodamine activity probe, fluorescence polarization;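 active = inhibition above the mean over all tested compounds plus 3 SD, cut at about 30% in these data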;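 also: inhibitors block probe labeling of enzyme so polarization drops; 0% = enzyme with DMSO and 100% = wells lacking PAFAH2 protein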
PAFAH1B2 FP inh – inhibitors of human PAFAH1B2; P68402; recombinant PAFAH1B2, FP-rhodamine activity probe, fluorescence polarization; inhibition, % at 3.39 µM; 1.2% of 340,000 active;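 active = inhibition above the mean of all tested compounds plus 3 SD, cut at about 24% in these data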;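 also: 0% = enzyme with DMSO and 100% = wells lacking PAFAH1B2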
pPAFAH FP inh – pPAFAH (human) enzyme inhibition; Q13093; inhibition, % at 3.39 µM; recombinant pPAFAH, FP-rhodamine probe fluorescence polarization; AID 463082; 1.5% of 330,000 active;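 active = inhibition above the mean inhibition across the screen plus 3 SD, cut at about 25% in these data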;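 also: inhibitors block binding of the rhodamine activity-based probe so polarization drops; 0% = enzyme with DMSO and 100% = wells lacking pPAFAH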
An asterisk follows results filed as active; . = no result shown.

SMILES	PAFAH1B3 inh	PME-1 inh	Fam108B counter	PAFAH2 FP inh	PAFAH1B2 FP inh	pPAFAH FP inh
COc1ccc(S(=O)(=O)N2CCCC(C(F)(F)F)C2)cc1 (centres undefined)	10	-1	4	4	13	1
O=C(Nc1ncccc1O)c1cccc(S(=O)(=O)N2CCc3ccccc32)c1	-5	-2	4	34*	48*	5
CCCCN1C(=O)N(c2nnc(C(C)(C)C)s2)C(O)C1c1ccc(C)cc1 (centres undefined)	7	-2	0	1	3	6
CC1=CC(=O)C=C/C1=C(/c1ccc(O)cc1C)c1ccccc1S(=O)(=O)O	2	-2	.	-1	26*	17
CCn1cc(C(=O)NCCCN2CCC(C)CC2)c(=O)c2cc(S(=O)(=O)N(C)C3CCCCC3)ccc21	1	38*	-3	7	0	2
CCCCn1c(N)c(C(=S)NC(=O)CC(C)(C)C)c(=O)n(C)c1=O	4	-1	-5	-2	27*	-2
CN(C)c1ccc(NC(=O)Nc2cccc(Cl)c2)cc1	12	32*	5	3	2	21
CCC(=O)N1CCc2cc(S(=O)(=O)NC(Cc3ccccc3)C(=O)O)ccc21 (centres undefined)	2	0	4	8	-1	28*
O=C(NCC(c1ccc(F)cc1)N1CCOCC1)c1nn(-c2ccccc2)c(=O)c2ccccc12 (centres undefined)	4	-6	.	-3	-7	-8
Cc1ccnc(NS(=O)(=O)c2ccc(NC(=O)Cc3cccs3)cc2)n1	9	3	5	15	4	34*
N#CC1=C(N)C2=CCCC[C@H]2[C@H](c2ccccc2)C1(C#N)C#N	6	5	1	8	5	5
Cc1ccc(Nc2c([N+](=O)[O-])ccc3c2=NC2(CCCCC2)N=3)cc1	21	31*	16	22	10	6
Cc1ccc(NS(=O)(=O)c2ccc3[nH]c(=O)[nH]c3c2)c(C)c1	-2	-2	0	-5	-5	28*
N/C(=N\OC(=O)CCCOc1ccccc1)c1ccc(Br)cc1	3	4	-3	4	81*	0
N#Cc1ccc(NC(=O)COC(=O)CCNS(=O)(=O)c2ccccc2)cc1	2	-8	0	1	5	29*
Cn1cccc1CC(=O)NNC(=S)NC(=O)c1ccccc1Br	3	0	2	0	4	26*
CC(C)c1cccc(-c2ccc3c(c2)S(=O)(=O)c2cccc(C(=O)NCc4ccccc4Cl)c2C3=O)c1	4	.	.	1	3	5
COc1ccccc1NCC(O)COc1ccc(C(C)(C)C)cc1 (centres undefined)	10	11	4	6	7	9
CCOC(=O)N1CCN(C(=O)c2ccc3c(=O)n(CCC4=CCCCC4)c(=S)[nH]c3c2)CC1	3	-4	-1	9	25*	5
O=C1C(=O)N(CNc2ccccn2)c2ccccc21	4	-1	-3	9	2	29*
CCOc1ccc2ccccc2c1/C=N/NC(=O)c1ccc(C)nc1	-2	1	-3	18	4	8
O=C1N[C@@H](Cc2c[nH]c3ccccc23)COC(=O)[C@@H](Cc2ccc(F)cc2)CC/C=C/C[C@@H]1CC(=O)N(CCO)Cc1ccccc1	1	.	.	-1	34*	13
Cc1cc(C(=O)COC(=O)c2ccc[nH]c2=O)c(C)n1-c1ccccc1F	9	1	-1	2	8	-7
O=Nc1c(O)n(Cc2cccc(C(F)(F)F)c2)c2ccccc12	-40	-44	-22	-23	-15	-13
CCCC(=O)Nc1c(-c2ccccc2)c(=O)c(C)nn1-c1ccc(C)cc1	3	12	-4	-3	5	4
SMILES	PAFAH1B3 inh	PME-1 inh	Fam108B counter	PAFAH2 FP inh	PAFAH1B2 FP inh	pPAFAH FP inh
COc1cc2sc(-c3ccc(S(C)(=O)=O)cc3)c(-c3ccc4c(c3)OCO4)c2cc1OC	-5	.	.	-6	-3	21
COc1ccc(CNC(=O)c2ccc(N3CCCC3=O)cc2)cc1	10	-3	2	-3	10	1
O=C(CSc1nnc(NC(=O)c2ccco2)s1)Nc1ccc(F)cc1F	2	5	0	12	3	2
Cc1nc2cc(Cl)ccc2n1-c1ccccc1	1	5	2	5	6	25*
CCn1cc(C(=O)NCCCN2CC(C)CC(C)C2)c(=O)c2cc(S(=O)(=O)N(C)C3CCCCC3)ccc21 (centres undefined)	-4	33*	-10	10	3	5
Cc1ccc(S(=O)(=O)N2[C@@H](c3ccc(C#N)cc3)C(C(=O)O)=C[C@H]2CC2CCCC2)cc1	-1	.	.	4	27*	2
CCN(CC)S(=O)(=O)c1cc(C(=O)OCC(=O)Nc2c(F)cccc2F)ccc1F	7	0	5	29	0	32*
COc1ccccc1NS(=O)(=O)c1cccc(C(=O)N/N=C/c2ccc([N+](=O)[O-])o2)c1	8	.	.	6	-3	.
NC(=O)Cc1ccc(C(=O)CSc2nnc(-c3ccncc3)n2C2CC2)s1	3	.	.	19	6	33*
CCOc1ccc(N=C/C=C/c2ccccc2)c(O)c1	2	58*	2	0	0	32*
COc1ccccc1N(C)S(=O)(=O)c1ccc(C(=O)Nc2cccc(S(=O)(=O)N3CCOCC3)c2)cc1	-9	.	.	-13	-5	.
COc1ccc(/C=N/Nc2snc(SC)c2C#N)cc1OC	10	40*	11	4	4	24
CCN(CC)S(=O)(=O)c1cc(C(=O)OCC(=O)NC2CCCc3ccccc32)ccc1C (centres undefined)	7	23	1	67*	1	27*
O=C(c1ccc2ccccc2n1)N1CCN(S(=O)(=O)c2ccc(Cl)cc2)CC1	2	.	.	2	28*	0
CC(C)OC(=O)NC(c1ccccc1)C(Cl)(Cl)Cl (centres undefined)	2	0	6	13	24*	3
CC(NC(=O)CCNC(=O)c1ccco1)c1ccccc1 (centres undefined)	6	5	3	-3	6	3
CSc1cccc(NC(=S)N(Cc2ccccc2)Cc2cccnc2)c1	6	8	-1	3	4	6
COc1ccc2[nH]c(C(=O)O)c(NS(=O)(=O)c3ccc(OC)c(OC)c3)c2c1	7	2	0	7	10	2
CC(CC(=O)NCCc1ccc(Cl)cc1)S(=O)(=O)c1ccc2c(c1)NC(=O)CO2 (centres undefined)	3	6	0	4	30*	4
NC(=O)c1cc(N)ccc1N1CCCC1	7	0	4	-5	-2	4
C[C@H](CO)N1C[C@H](C)[C@@H](CN(C)S(=O)(=O)c2cccs2)Oc2ccc(NC(=O)Nc3ccc4c(c3)OCO4)cc2C1=O	16	.	.	13	15	18
Cc1ccc(S(=O)(=O)NC(CC(C)C)C(=O)Nc2ccncc2)cc1 (centres undefined)	-4	-9	2	7	25*	2
Cc1cc(NC(=O)NN2CCOCC2)nn1-c1c(Cl)cc(Cl)cc1Cl	8	9	1	-6	1	-4

Assay outcomes: PubChem, The Scripps Research Institute Molecular Screening Center
